Measured values reported in PubChem BioAssay AID1159580 (chemical genetic matrix, 2015).
Several values for one entry are separate records, joined by “and”; a condition that tells them apart may be missing. Equal entries are not always repeated. Hit rate of the full screen: of about 5,500 compounds, about 2,000 (36%) were called active. Inconclusive results (about 18%) are left out. Cut-off read from the data, not from the text of the source: active = normalized growth mostly below about 0.91 (no sharp cut-off); inconclusive = no clear call, values can overlap the other calls; inactive = mostly above about 0.92. Some of the results follow.

Assay: chemical genetic growth profiling, strain panel (AID 1159580);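 note: tested at 20 µM; growth read once vehicle control cultures reached saturation at 30 °C; 1 = growth at the plate median or of vehicle wells; lower values mean less growth of the strain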
Conditions: S. cerevisiae deletion strains, growth OD

Measured: normalized growth

CC(C)c1c(O)ccc2c1CCC1[C@@](C)(CO)CCC[C@]21C (stereo partly specified)
inactive: locus YAL013W, strain DEP1, hits give low values 0.978 | locus YAL021C, strain ccr4, hits give low values 1.01 | locus YAL026C, strain drs2, hits give low values 1.01 | locus YAL030W, strain snc1, hits give low values 1.01 | locus YBL061C, strain skt5, hits give low values 1.01 | locus YBR009C, strain hhf1, hits give low values 1.04 | locus YBR021W, strain FUR4, hits give low values 0.945 | locus YBR023C, strain chs3, hits give low values 1.03 | locus YBR171W, strain sec66, hits give low values 1.02 | locus YBR229C, strain ROT2, hits give low values 0.958 | locus YBR231C, strain swc5, hits give low values 1.02 | locus YBR279W, strain paf1, hits give low values 1.02 | locus YCL011C, strain gbp2, hits give low values 1.02 | locus YCL016C, strain dcc1, hits give low values 1.02 | locus YCL029C, strain bik1, hits give low values 0.941 | locus YCL069W, strain vba3, hits give low values 1.02 | locus YCR088W, strain abp1, hits give low values 1.02 | locus YDL005C, strain med2, hits give low values 1.02 | locus YDL035C, strain GPR1, hits give low values 0.964 | locus YDL040C, strain nat1, hits give low values 1.01 | locus YDL074C, strain BRE1, hits give low values 0.834 | locus YDL101C, strain DUN1, hits give low values 0.947 | locus YDL134C, strain PPH21, hits give low values 0.911 | locus YDL185W, strain tfp1, hits give low values 0.975 | locus YDL192W, strain arf1, hits give low values 0.92 | locus YDR001C, strain nth1, hits give low values 1.01 | locus YDR069C, strain doa4, hits give low values 1 | locus YDR101C, strain arx1, hits give low values 0.967 | locus YDR137W, strain rgp1, hits give low values 0.885 | locus YDR150W, strain NUM1, hits give low values 0.983 | locus YDR159W, strain sac3, hits give low values 1.02 | locus YDR195W, strain ref2 1.05 | locus YDR297W, strain sur2, hits give low values 1.02 | locus YDR334W, strain swr1, hits give low values 1.03 | locus YDR335W, strain msn5, hits give low values 1.03 | locus YDR388W, hits give low values 0.957 | locus YDR392W, strain spt3, hits give low values 0.991 | locus YEL003W, strain gim4, hits give low values 1.01 | locus YEL037C, strain rad23, hits give low values 1.02 | locus YEL061C, strain CIN8 (second series), hits give low values 1.03 | locus YEL061C, strain CIN8, hits give low values 0.971 | locus YER015W, strain faa2, hits give low values 1.02 | locus YER016W, strain bim1, hits give low values 1.01 | locus YER110C, hits give low values 0.971 | locus YER111C, strain swi4, hits give low values 1.04 | locus YER155C, strain BEM2 (second series), hits give low values 1.03 | locus YER155C, strain BEM2, hits give low values 0.966 | locus YER167W, strain BCK2, hits give low values 0.949 | locus YFR010W, strain ubp6, hits give low values 1.03 | locus YGL078C, strain dbp3, hits give low values 0.961 | locus YGL167C, strain pmr1, hits give low values 1.01 | locus YGL173C, strain kem1, hits give low values 1.02 | locus YGL227W, strain vid30, hits give low values 1.02 | locus YGL240W, strain doc1, hits give low values 1.01 | locus YGL248W, strain PDE1, hits give low values 0.924 | locus YGL253W, strain hxk2, hits give low values 1.01 | locus YGR078C, strain PAC10, hits give low values 0.889 | locus YGR135W, strain pre9, hits give low values 0.93 | locus YGR252W, strain gcn5, hits give low values 0.88 | locus YHR013C, strain ard1, hits give low values 1.03 | locus YHR027C, strain rpn1, hits give low values 1.03 | locus YHR030C, strain SLT2, hits give low values 1.04 | locus YHR079C, strain IRE1 (second series), hits give low values 0.96 | locus YHR079C, strain IRE1, hits give low values 1.07 | locus YHR094C, strain hxt1, hits give low values 0.958 | locus YHR129C, strain ARP1, hits give low values 0.949 | locus YHR142W, strain chs7, hits give low values 1.01 | locus YHR200W, strain rpn10, hits give low values 0.931 | locus YIL066C, strain RNR3, hits give low values 0.94 | locus YIL073C, strain SPO22, hits give low values 0.871 | locus YIL125W, strain kgd1, hits give low values 0.973 | locus YIR030C, strain dcg1, hits give low values 0.954 | locus YJL092W, strain hpr5, hits give low values 1.01 | locus YJL095W, strain BCK1 (second series), hits give low values 1 | locus YJL095W, strain BCK1, hits give low values 0.811 and 1.03 | locus YJL115W, strain asf1, hits give low values 1.03 | locus YJL129C, strain trk1, hits give low values 0.961 | locus YJL134W, strain LCB3, hits give low values 0.973 | locus YJL154C, strain vps35, hits give low values 1.01 | locus YJL164C, strain tpk1, hits give low values 1.02 | locus YJL166W, strain qcr8, hits give low values 1.01 | locus YJL168C, strain set2, hits give low values 0.957 | locus YJL187C, strain SWE1 (second series), hits give low values 0.918 | locus YJR066W, strain TOR1, hits give low values 1.01 | locus YKL009W, strain mrt4, hits give low values 0.91 | locus YKL068W, hits give low values 0.965 | locus YKL085W, strain MDH1 (second series), hits give low values 0.961 | locus YKL085W, strain MDH1, hits give low values 0.961 | locus YKL160W, strain elf1, hits give low values 1.02 | locus YKL190W, strain CNB1, hits give low values 0.979 | locus YKR026C, strain gcn3, hits give low values 1.02 | locus YKR091W, strain srl3, hits give low values 1.01 | locus YLL001W, strain dnm1, hits give low values 1.01 | locus YLL026W, hits give low values 1.01 | locus YLL041C, strain sdh2, hits give low values 1.03 | locus YLR027C, strain aat2, hits give low values 0.999 | locus YLR058C, strain SHM2, hits give low values 0.944 | locus YLR102C, strain apc9, hits give low values 0.959 | locus YLR113W, strain HOG1, hits give low values 0.996 | locus YLR221C, strain rsa3, hits give low values 1.01 | locus YLR258W, strain gsy2, hits give low values 1.03 | locus YLR268W, strain sec22, hits give low values 0.926 | locus YLR320W, strain mms22, hits give low values 1.01 | locus YLR330W, strain CHS5, hits give low values 0.951 | locus YLR342W, strain FKS1, hits give low values 1.01 | locus YLR357W, strain rsc2, hits give low values 1.08 | locus YLR370C, strain arc18, hits give low values 1.03 | locus YLR371W, strain rom2, hits give low values 0.97 | locus YLR384C, strain iki3, hits give low values 1.03 | locus YML016C, strain PPZ1, hits give low values 0.97 | locus YML032C, strain rad52, hits give low values 0.909 | locus YML120C, strain ndi1, hits give low values 1.02 | locus YML124C, strain tub3, hits give low values 0.959 | locus YMR058W, strain fet3, hits give low values 1.02 | locus YMR078C, strain ctf18, hits give low values 0.928 | locus YMR125W, strain sto1, hits give low values 1.03 | locus YMR129W, hits give low values 1.02 | locus YMR205C, strain PFK2, hits give low values 1.01 | locus YMR223W, strain ubp8, hits give low values 0.914 | locus YMR231W, strain pep5, hits give low values 1.04 | locus YMR307W, strain GAS1, hits give low values 0.7 | locus YNL067W, strain RPL9B, hits give low values 0.939 | locus YNL071W, strain lat1, hits give low values 1.02 | locus YNL183C, strain NPR1, hits give low values 0.994 | locus YNL209W, strain ssb2, hits give low values 1.02 | locus YNL233W, strain BNI4, hits give low values 0.885 | locus YNL248C, strain rpa49, hits give low values 1.04 | locus YNL250W, strain rad50, hits give low values 0.965 | locus YNL271C, strain bni1, hits give low values 0.961 | locus YNL298W, strain CLA4, hits give low values 0.951 | locus YNL322C, strain KRE1 (second series), hits give low values 1.03 | locus YNR049C, strain mso1, hits give low values 1.01 | locus YNR052C, strain pop2, hits give low values 0.92 | locus YOL012C, strain htz1 1.16 | locus YOL147C, strain pex11, hits give low values 0.942 | locus YOR001W, strain rrp6, hits give low values 1.02 | locus YOR061W, strain CKA2, hits give low values 0.964 | locus YOR069W, strain VPS5, hits give low values 0.965 | locus YOR070C, strain gyp1, hits give low values 1.01 | locus YOR080W, strain dia2, hits give low values 1.02 | locus YOR083W, strain WHI5, hits give low values 1.02 | locus YOR106W, strain vam3, hits give low values 1.04 | locus YOR136W, strain idh2, hits give low values 0.966 | locus YOR144C, strain elg1, hits give low values 0.961 | locus YOR231W, strain MKK1, hits give low values 1.03 | locus YOR265W, strain rbl2, hits give low values 1 | locus YOR270C, strain vph1, hits give low values 1.01 | locus YOR290C, strain snf2, hits give low values 1.04 | locus YOR316C, strain cot1, hits give low values 0.956 | locus YPL051W, strain arl3, hits give low values 1.02 | locus YPL055C, strain LGE1, hits give low values 0.887 | locus YPL078C, strain atp4, hits give low values 1.04 | locus YPL106C, strain sse1, hits give low values 1.07 | locus YPL240C, strain hsp82, hits give low values 1.01 | locus YPL256C, strain CLN2, hits give low values 1.08 | locus YPR119W, strain clb2, hits give low values 0.948 | locus YPR141C, strain kar3, hits give low values 0.955 | locus YPR167C, strain met16, hits give low values 0.953 | strain wtn01, hits give low values 0.945
active: locus YDR162C, strain NBP2, hits give low values 0.79 | locus YDR318W, strain mcm21, hits give low values 0.911 | locus YDR502C, strain sam2, hits give low values 0.898 | locus YGL086W, strain mad1, hits give low values 0.898 | locus YKR001C, strain vps1, hits give low values 0.895 | locus YLR039C, strain RIC1, hits give low values 0.443 | locus YLR262C, strain YPT6 (second series), hits give low values 0.842 | locus YLR262C, strain YPT6, hits give low values 0.397 | locus YLR418C, strain cdc73, hits give low values 0.725 | locus YNL307C, strain MCK1, hits give low values 0.885 | locus YOR184W, strain ser1, hits give low values 0.778 | locus YPR163C, strain tif3, hits give low values 0.883
